Results on 23 compounds are retold here after PubChem BioAssay AID488896 (Broad Institute, 2010).

In all, about 320,000 compounds went through this assay and about 3,100 (0.97%) were called active.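 Rule for the calls: active = mean replicate inhibition of at least 70% and a set share of replicates each scoring 70 or more; inconclusive = meets just one of the two criteria; inactive = fails both criteria.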 The sample as a whole holds a higher share of actives than the screen did. Non-standard residues stand in square brackets, D forms with d. Residues, ends and D or L forms follow the SMILES beside them. ξ: configuration not given here. Ac5c = NC1(C(=O)O)CCCC1; ξS = NC(CO)C(=O)O

The target in this experiment is Scavenger receptor class B member 1 (Mus musculus) (UniProt Q61009). The experiment is described as follows: inhibitors of SR-BI mediated HDL lipid uptake, primary screen, ldlA[mSR-BI] cells, fluorescence, single point (AID 488896).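 Note: 0% = median of neutral control wells and 100% = median of positive control wells.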 Conditions: ldlA[mSR-BI] CHO cells, DiI-HDL uptake fluorescence, 3 h; at 12.5 µM; hits give high values.
Chain of Scavenger receptor class B member 1 (Mus musculus) (Q61009 whole entry, looked up): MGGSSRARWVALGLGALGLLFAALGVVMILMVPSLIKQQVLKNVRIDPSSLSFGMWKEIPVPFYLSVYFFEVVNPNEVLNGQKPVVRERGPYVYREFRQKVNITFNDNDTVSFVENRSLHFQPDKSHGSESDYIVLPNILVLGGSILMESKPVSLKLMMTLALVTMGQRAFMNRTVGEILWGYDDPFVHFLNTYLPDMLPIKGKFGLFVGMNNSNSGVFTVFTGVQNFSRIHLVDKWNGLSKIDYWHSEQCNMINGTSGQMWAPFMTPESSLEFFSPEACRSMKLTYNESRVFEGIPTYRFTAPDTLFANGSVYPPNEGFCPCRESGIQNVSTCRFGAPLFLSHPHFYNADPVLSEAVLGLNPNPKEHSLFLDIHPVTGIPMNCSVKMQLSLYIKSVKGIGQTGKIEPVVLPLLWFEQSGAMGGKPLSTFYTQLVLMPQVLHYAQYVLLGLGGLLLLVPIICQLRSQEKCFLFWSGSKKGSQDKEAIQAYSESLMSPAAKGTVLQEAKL
For the compound `COc1cc(/C=C/C2=CC(C)(C)NC(=S)N2)cc(OC)c1OC`, the inhibition was 26.3% (inactive). The same measure for `CC(C)(C)c1cc(C(=O)NN)n(Cc2ccc(Cl)cc2Cl)n1`: 80.1% (active). Consider `Cn1c(=S)sc2ccc3ccccc3c21`, for which the inhibition was 5.87% (inactive). The same measure for `O=C(c1cc(-c2ccc(Cl)s2)nc2ccccc12)N1CCOCC1`: 19.5% (inactive). The same measure for `CCOc1ccc(S(=O)(=O)N2CCN(C(=O)c3oc4ccccc4c3C)CC2)cc1`: -15.2% (inactive). In the case of `COc1ccccc1N1CCN(C(=O)c2cc3c(-c4ccc(Cl)cc4)nn(C)c3s2)CC1`, the inhibition is 58.4% (inactive).

For `CCOc1cc(N2CCOCC2)c(OCC)cc1NC(=O)c1ccc(C)s1`, the inhibition was 37% (inactive). The same measure for `O=C(c1ccc2c(c1)C(=O)N(Cc1ccncc1)C2=O)N1CCN(S(=O)(=O)c2ccc(OC(F)(F)F)cc2)CC1`: -23.1% (inactive); for `CCOc1ccc2nc(NC(=O)c3cc([N+](=O)[O-])ccc3N3CCOCC3)sc2c1`: 78.1% (active); for `O=C(NCCc1ccc(F)cc1)c1n[nH]c2ccccc12`: 22.1% (inactive). With `COc1cc2c(cc1CNC[C@H]1O[C@@H](n3cnc(C(N)=O)n3)[C@H](O)[C@@H]1O)OCO2`, the inhibition is -13.6% (inactive). The same measure for `COc1ccc(-c2nn(-c3ccccc3)cc2/C=N/Nc2ccccn2)cc1OC`: 50.1% (inactive); for `CCCCC(=O)Nc1nc(C)c(-c2csc(Nc3ccc(Cl)cc3)n2)s1`: 103% (active); for `CCc1nnc(NC(=O)c2cc(S(=O)(=O)N3CCN(CC)CC3)ccc2Cl)s1`: -25.4% (inactive). To `COc1ccc2c(c1)C(c1cccs1)=NNC(c1cccnc1)=N2` belongs -13.8% (inactive); to `COc1cc(C2c3cc4c(cc3C(O)C3COC(=O)C23)OCO4)cc(OC)c1OC` (stereo not drawn), -0.16% (inactive). To `C=CCNC(=O)c1sc(SC)cc1-c1ccc(Cl)cc1` belongs 73.9% (active); to `Cc1nc(N)nc(Cl)c1CCC1OCCO1`, -19.5% (inactive); to `Cn1c(=O)[nH]c2c(c(C(=O)O)nn2C)c1=O`, -13.4% (inactive). For `O=c1[nH]c(=S)[nH]c(O)c1/C=C1\C=Nc2ccccc21`, the inhibition was -12.1% (inactive).

For `CCc1ccnc(NC(=O)Nc2ccc(OCc3ccccc3)cc2)c1`, the inhibition was 81.9% (active).

With `CCOC(=O)C(CO)NC(=O)C1(NC(C)=O)CCCC1` (stereo not drawn) (Ac-[Ac5c]-[ξS]-OEt), the inhibition was -1.77% (inactive). For `CC1(C)Cc2cccc(OCC(N)=O)c2O1`, the inhibition was 10.8% (inactive).

Broadly, the inhibition is the drop in the measured response relative to a control, in per cent.
